TDP1 cell noCPT: qHTS for Inhibitors of human tyrosyl-DNA phosphodiesterase 1 (TDP1): qHTS in cells in absence of CPT; actives 15% (n = 420,000); Potency, µM (series often up to 46.2 µM), inactives show top-dose activity change, negative = growth inhibition, actives largely listed as inhibitors; DT40 Tdp1-/- hTDP1 cells, no CPT, ATP luminescence, 48 h; note: potency is the fitted concentration of half-maximal effect; % is set by controls: 0 for no effect and ±100 for the full control effect; nearly all actives have a fitted effect of over 55% in size
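Chicken DT40 Tdp1-/- cells complemented with human TDP1, screened without camptothecin (DMSO vehicle only), 400 cells/well. Compounds pin-transferred, cells incubated at 37 °C for at least 48 hr. Growth read as ATP-dependent luminescence (CellTiter-Glo, 30 min at RT).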
DT40 TDP1 CPT: qHTS for Inhibitors of human tyrosyl-DNA phosphodiesterase 1 (TDP1): qHTS in cells in presence of CPT; chicken DT40 Tdp1-/-;hTDP1 cells + 20 nM CPT, ATP luminescence, 48 h; Potency, µM (top dose mostly 46.2 µM), without a hit: at the top dose activity change, negative = growth inhibition, usual class: inhibitors; actives 12% (n = 420,000); AID 686979, 2013; note: potency is the fitted concentration of half-maximal effect; % is set by controls: 0 for no effect and ±100 for the full control effect; nearly all actives have a fitted effect of over 55% in size
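Chicken DT40 Tdp1-/- cells stably complemented with human TDP1 were seeded at 400 cells/well in medium containing 20 nM camptothecin, exposed to pin-transferred compounds, and grown at 37 °C for at least 48 hr. Viability was read as ATP luminescence.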
uPA generation: qHTS for Inhibitors of Cell Surface uPA Generation | actives 0.31% (n = 330,000) | cell surface uPA generation assay, qHTS | Potency, µM (titrated, usually from 38.3 µM), without a hit: top-dose activity change, negative = inhibition, usual class: inhibitors; active = well fitted inhibition curve with a large enough effect; inconclusive = small, poorly fitted or top-dose-only effect; inactive = no such curve, though single readings can be large or run the other way; tested in mouse RAW 264.7 cells; note: potency is the fitted concentration of half-maximal effect; % is set by controls: 0 for no effect and ±100 for the full control effect; nearly all actives have a fitted effect of over 55% in size
TDP1 block: qHTS Assay for Inhibitors of Tyrosyl-DNA Phosphodiesterase (TDP1); Tyrosyl-DNA phosphodiesterase 1 (Homo sapiens), Q9NUW8; recombinant TDP1, AlphaScreen DNA substrate cleavage; Potency, µM (series often up to 130 µM), for the others: top-dose activity change, negative = inhibition, hits mostly inhibitors; actives 0.28% (n = 350,000); AID 485290, 2010; note: potency is the fitted concentration of half-maximal effect; % is set by controls: 0 for no effect and ±100 for the full control effect; nearly all actives have a fitted effect of over 40% in size
Target sequence (Q9NUW8 whole entry, looked up): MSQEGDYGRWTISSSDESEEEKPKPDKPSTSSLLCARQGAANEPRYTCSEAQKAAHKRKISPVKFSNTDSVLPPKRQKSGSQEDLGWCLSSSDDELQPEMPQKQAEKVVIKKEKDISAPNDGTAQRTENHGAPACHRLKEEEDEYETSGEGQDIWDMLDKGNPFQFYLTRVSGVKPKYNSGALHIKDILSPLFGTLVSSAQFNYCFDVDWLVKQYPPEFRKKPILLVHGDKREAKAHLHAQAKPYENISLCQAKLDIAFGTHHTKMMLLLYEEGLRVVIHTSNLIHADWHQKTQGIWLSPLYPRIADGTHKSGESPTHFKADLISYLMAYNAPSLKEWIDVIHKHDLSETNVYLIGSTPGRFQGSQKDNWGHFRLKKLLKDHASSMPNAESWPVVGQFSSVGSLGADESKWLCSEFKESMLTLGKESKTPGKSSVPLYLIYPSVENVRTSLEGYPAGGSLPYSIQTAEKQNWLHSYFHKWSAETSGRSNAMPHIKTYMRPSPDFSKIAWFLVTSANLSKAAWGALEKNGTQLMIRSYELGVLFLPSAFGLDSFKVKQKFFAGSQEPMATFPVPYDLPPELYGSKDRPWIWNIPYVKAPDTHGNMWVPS
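Recombinant human Tdp1 (E. coli-expressed, 1 nM final) preincubated with compounds 15 min at room temperature, then 5'-biotin/3'-phosphotyrosine-FITC DNA substrate (15 nM final) added for 5 min. AlphaScreen beads (10 ug/ml final) added 10 min; cleavage lowers signal.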
miR-21 act: qHTS Assay for Modulators of miRNAs and/orActivators of miR-21; AID 2288, 2010; 340,000 tested, under 10 active; Potency, µM (titrated, usually from 38.3 µM), without a hit: at the highest dose activity change, positive = activation, usual class: activators; HeLa miR-21 FLuc reporter, luciferase, 48 h;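 note: % of control where 0% means no effect; miR-21 action dims this reporter so a rising signal means less miR-21 action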
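HeLa miR-21-FLuc reporter line, endogenous miR-21; 2000 cells/well in DMEM/10% FBS; compound titration up to ~40uM final, 48 h, 37 degree Celsius; luciferase detection reagent, 15 min lysis, CCD luminescence.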
Starred values were filed as active, the others as inactive; ? = inconclusive; / = no result given; [ ] = dose if it differs, or a comment. An excerpt weighted towards active compounds, which were near 16% of everything screened. Unless noted, calls come from the whole dose curve; as a rule, active = well fitted curve in the direction sought with a large enough effect; inconclusive = small, poorly fitted or top-dose-only effect, or another doubt; inactive = no such curve, though single readings can be large; an effect the other way counts as inactive or inconclusive.

SMILES | TDP1 cell noCPT | DT40 TDP1 CPT | uPA generation | TDP1 block | miR-21 act
COc1ccccc1NC(=O)COC(=O)c1c(C)nn(-c2ccccc2)c1C | 18µM* | 18µM* | -8% | 0% | /
COc1cccc(NC(=S)NCCN2CCOCC2)c1 | -6% | -1% | 4% | 2% | -5%
COc1cc(CNC(=O)c2ccc3c(c2)c(C)c(C)n3Cc2cccc(C)c2)cc(OC)c1OC | 8.2µM* | 18µM* | / | 11% | 15%
CCCCOC(=O)c1ccc(-c2ccc(/C=N/NC(=S)NCC)o2)cc1 | 7.3µM* | 5.8µM* | / | 5% | -11%
CC(=O)c1ccc(NS(=O)(=O)c2ccc3c(c2)NC(=O)CCS3)cc1 | / | / | / | 2% | -6%
Brc1ccc(-c2nn3c(-c4ccco4)nnc3s2)o1 | -21% | -25% | / | / | -24%
COc1ccc(C)cc1-n1nnnc1SCC1CCCCO1 (centres undefined) | -12% | -12% | -11% | 0% | -5%
COC(=O)c1ccc(OCCOc2ccccc2C)cc1 | -5% | 4% | 3% | 79µM* | -24%
COC(=O)C1=C(Nc2ccc(C)cc2)C=C(C)C(C(=O)OC)C1c1ccc(OC)cc1 (centres undefined) | 26µM* | 16µM* | -14% | -2% | 23%
CC(C)N1CCN(Cc2cccn2-c2nccs2)CC1CCO (centres undefined) | 4% | 1% | 1% | 8% | 0%
Cc1ccc(CNC(=O)c2cc3ccc4cccnc4c3[nH]2)cc1 | ? | ? | / | 4% | -20%
CCOCCCn1c(SCC(=O)Nc2ccccc2Cl)nc2c(oc3ccccc32)c1=O | 7.3µM* | ? | / | 4% | 4%
CCOC(=O)c1nnc(-c2ccc(C)cc2)nc1Oc1ccc(Cl)cc1Cl | 16µM* | ? | 2% | 2% | -27%
O=C(/C=C/c1ccccc1)OCCN=C1NS(=O)(=O)c2ccccc21 | ? | ? | -1% | / | -4%
CCc1cc(C)cc(OCCNC(=O)c2ncn[nH]2)c1 | -6% | 1% | -8% | 6% | -12%
COc1ccc(C(=O)OC(C)CN2CCOCC2)cc1 (centres undefined) | -11% | -3% | 1% | / | -15%
CCOc1ccc(S(=O)(=O)N(C)c2ccc(OCC(=O)Nc3nc4ccccc4s3)cc2)cc1 | 9.2µM* | 12µM* | -7% | -3% | 27%
O=c1onc2cnc3ccccc3n12 | 13µM* | ? | / | 17% | /
CCOC(=O)c1c(C)[nH]c(C)c1C(=O)COC(=O)c1cc2ccccc2cc1O | 16µM* | ? | 4% | 11% | 1%
Cc1ccc(C(=O)CSc2nsc(C)c2C#N)cc1 | -29% | ? | -2% | -3% | -60%
CCCc1ncc(C(O)(c2ccccc2)c2ccccc2)n1C | ? | 1% | 1% | 0% | -2%
Cc1ccc(-c2cc(C(F)(F)F)n3nc(C(=O)Nc4ccc(Cl)cc4Cl)cc3n2)cc1 | -1% | -2% | / | 3% | 0%
CC1CCCN(C(=O)COC(=O)c2cc([N+](=O)[O-])ccc2N2CCOCC2)C1 (centres undefined) | ? | -21% | 3% | / | /
O=c1ccc2cc(S(=O)(=O)NCc3ccccc3)ccc2[nH]1 | -14% | -2% | -8% | / | 2%
CCC(CO)Oc1cc(NCc2ccc(Cl)cc2Cl)c2ncn(C(C)C)c2c1 (centres undefined) | ? | ? | 8.9µM* | 10% | /
SMILES | TDP1 cell noCPT | DT40 TDP1 CPT | uPA generation | TDP1 block | miR-21 act
COc1ccc(OC)c(/C=N/NC(=O)CCc2c(C)n[nH]c2C)c1 | -27% | -13% | -1% | 10% | -8%
CC1CCCCC1NC(=O)C1CCN(c2c3c(nc4ncnn24)CCC3)CC1 (centres undefined) | 12µM* | -29% | -3% | -1% | 7%
CC1C(=O)N(Cc2cn(CCC3OCCCO3)nn2)CCS(=O)(=O)N1Cc1ccc(-c2ccc(Cl)c(Cl)c2)cc1 (centres undefined) | 3.7µM* | 4.1µM* | / | / | /
CCN(C(=O)C1CCC(CNS(=O)(=O)c2cccc3nsnc23)CC1)c1ccc(C)c(C)c1 (centres undefined) | 26µM* | ? | / | 7% | ?
Cn1c(=O)c2cc(NC(=O)Cc3ccccc3F)ccc2n1-c1ccc(C(C)(C)C)cc1 | 16µM* | 23µM* | / | / | /
CC(=O)c1c(NCCc2ccccc2)cc(C)oc1=O | -11% | ? | / | -2% | -9%
Cc1cc(NC(=O)C2CCCN(S(=O)(=O)c3cccc4nonc34)C2)ccc1Br (centres undefined) | 16µM* | ? | / | 2% | -3%
CC(=O)N1CCc2cc(S(=O)(=O)NC(Cc3ccccc3)C(=O)NC3CCCCCC3)ccc21 (centres undefined) | -12% | -5% | 0% | -7% | -5%
COc1ccc(OC)c(/C=N/NC(=O)C(=O)N/N=C/c2cc(OC)ccc2OC)c1 | ? | 4% | 1% | / | /
COc1ccc(S(=O)(=O)N2CCN(C(=O)CCSc3ccccc3)CC2)cc1 | ? | 12µM* | -13% | 2% | /
COCCN(Cc1ccccc1)C(=O)c1cccc(S(=O)(=O)N2CCCc3ccccc32)c1 | 9.2µM* | 13µM* | -29% | 1% | /
O=C(CC1SC(=O)N(c2ccccc2)C1=O)Nc1ccc(Br)cc1 (centres undefined) | 5.8µM* | 2.6µM* | -2% | 2% | -29%
Cc1ccccc1NC(=O)c1c(-c2ccccc2)noc1C | 9.2µM* | 12µM* | 8% | 7% | 0%
Cc1ccc(S(=O)(=O)NCCc2nnc3ccc(SCc4ccccc4C)nn23)cc1 | 16µM* | 16µM* | / | 3% | -2%
CCCCN1C(=N)N([C@@H](CCC)CN2CCC[C@H]2CN2C(N)=NC[C@H]2CC(C)C)C[C@H]1Cc1ccccc1 | ? | ? | 3% | -7% | /
CN1CCc2c(sc(N)c2C(N)=O)C1 | 21µM* | 26µM* | / | 5% | 1%
NC(=S)N/N=C/c1ncc(C(F)(F)F)cc1Cl | 0.52µM* | 0.41µM* | 1% | 7% | 24%
CCOc1ccc(S(=O)(=O)N2CCCCC2)cc1NC(=O)CN1C(=O)NC(C)(c2ccc(C)cc2)C1=O (centres undefined) | 16µM* | 23µM* | -8% | 0% | /
O=[N+]([O-])c1ccc(OC(F)F)c(/C=N/n2cnnc2)c1 | 6.5µM* | 5.8µM* | 0% | -3% | 0%
